Experimental data published in PubChem BioAssay (EPA / NIEHS).
“And” between values parts separate entries of the source, which are not always exact repeats. Equal entries are not always repeated. Records with an inconclusive call do not appear. Some structures have more than one record in an assay (separate samples or runs), and their calls can disagree. The source made the active and inactive calls. How the source made its calls, unless noted: active means hit-call score of the fitted dose curve at least 0.9, where 1 is the maximum; inconclusive means response in the unintended direction; inactive means score below 0.9.

What was measured:
[1] = biological target: Cellular tumor antigen p53 (Homo sapiens) (UniProt P04637); assay: TOX21_p53_BLA_p3_ratio: Tox21 HCT-116 p53 Agonism Beta-lactamase Assay, Ratio, Phase 3 (AID 2283596)
In short: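 HCT116 p53-bla cells (4000/well) given compound in DMSO (217-fold dilution) after 5 h, incubated 16 h at 37C. CCF4-AM substrate 2 h at room temperature; 460/530 nm emission ratio, gain fitted against DMSO.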

[2] = TOX21_p53_BLA_p4_viability: Viability Assessment in the Tox21 HCT-116 p53 Agonism Beta-lactamase Assay, Phase 4 (AID 2283597);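 further: hits lower the luminescence signal meaning cytotoxicity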
In short: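 HCT-116 p53-bla cells, 4000/well, dosed after 5 h attachment and incubated 16 h at 37 °C, 5% CO2. Viability from CellTiter-Glo ATP luminescence after 30 min at room temperature, taken after the beta-lactamase read; loss of signal indicates cytotoxicity.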

[3] = biological target: Cellular tumor antigen p53 (Homo sapiens) (UniProt P04637); assay: TOX21_p53_BLA_p5_ratio: Tox21 HCT-116 p53 Agonism Beta-lactamase Assay, Ratio, Phase 5 (AID 2283599)
In short: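 HCT-116 cells carrying a p53-inducible beta-lactamase reporter were seeded at 4000 cells/well and dosed after 5 h with compound in DMSO (217-fold dilution). After 16 h at 37C, CCF4-AM substrate was added for 2 h, and the 460/530 nm emission ratio was scored as gain-of-signal versus DMSO.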

[4] = TOX21_p53_BLA_p5_viability: Viability Assessment in the Tox21 HCT-116 p53 Agonism Beta-lactamase Assay, Phase 5 (AID 2283600)
In short: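 HCT-116 p53 beta-lactamase reporter cells, 4000/well, were exposed to compound (pin transfer, 217-fold dilution) for 16 hours at 37C. Cellular ATP was read by CellTiter-Glo luminescence after 30 min at room temperature.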

[5] = biological target: Cellular tumor antigen p53 (Homo sapiens) (UniProt P04637); assay: TOX21_p53_BLA_p4_ratio: Tox21 HCT-116 p53 Agonism Beta-lactamase Assay, Ratio, Phase 4 (AID 2283601)
In short: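 HCT116 cells carrying an inducible beta-lactamase reporter were plated at 4000 cells/well, rested 5 h, then exposed to compounds in DMSO (217-fold dilution) for 16 h at 37C. CCF4-AM substrate was loaded 2 h at room temperature; 460/530 nm emission ratio scored gain-of-signal versus DMSO.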

[6] = Tanguay_ZF_120hpf_MORT_legacy: (Legacy) Oregon State University Tanguay Lab 120 Hour Post-fertilization zebrafish Assay for Mortality (AID 2283633);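 on AC50: fitted as increase in binary mortality versus DMSO negative control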
In short: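 Dechorionated Tropical 5D wild-type zebrafish embryos, one per well from 6 hpf, static exposure in 0.64% DMSO at 28C until 120 hpf. Mortality scored as binary by brightfield microscopy at 24 and 120 hpf.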

[7] = Tanguay_ZF_120hpf_YSE_legacy: (Legacy) Oregon State University Tanguay Lab 120 Hour Post-fertilization zebrafish Assay for Yolk Sac Edema (AID 2283634)
In short: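 Dechorionated Tropical 5D wild-type zebrafish embryos were exposed statically, one per well, from 6 to 120 hpf at 28C in 0.64% DMSO. Yolk sac edema was scored present/absent by brightfield at 120 hpf, and dead embryos were excluded.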

[8] = Tanguay_ZF_120hpf_AXIS_legacy: (Legacy) Oregon State University Tanguay Lab 120 Hour Post-fertilization zebrafish Assay for Body Axis Malformation (AID 2283635)
In short: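 Dechorionated wild-type Tropical 5D zebrafish embryos, one per well, statically exposed from 6 hpf to 120 hpf at 28C in 0.64% DMSO final. Body axis malformation scored present/absent by brightfield microscopy at 120 hpf; dead embryos excluded.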

[9] = Tanguay_ZF_120hpf_EYE_legacy: (Legacy) Oregon State University Tanguay Lab 120 Hour Post-fertilization zebrafish Assay for Eye Malformation (AID 2283636);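 further: binary presence or absence of eye malformation scored by brightfield in 120 hpf larvae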
In short: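 Dechorionated wild-type Tropical 5D zebrafish embryos were exposed statically from 6 hpf, one per well, to 120 hpf at 28C in sealed, foil-covered plates with 0.64% DMSO. Eye malformation was scored present/absent by brightfield microscopy against DMSO controls.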

[10] = Tanguay_ZF_120hpf_SNOU_legacy: (Legacy) Oregon State University Tanguay Lab 120 Hour Post-fertilization zebrafish Assay for Snout Malformation (AID 2283637)
In short: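 Tropical 5D wild-type zebrafish embryos, dechorionated with pronase at 4 hpf, were exposed singly from 6 hpf to 120 hpf statically at 28C in 0.64% DMSO. Snout malformation was scored present/absent by brightfield microscopy, fitted against DMSO.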

[11] = Tanguay_ZF_120hpf_JAW_legacy: (Legacy) Oregon State University Tanguay Lab 120 Hour Post-fertilization zebrafish Assay for Jaw Malformation (AID 2283638)
In short: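 Dechorionated Tropical 5D wild-type zebrafish embryos, one per well, exposed statically from 6 hpf to 120 hpf at 28C in 0.64% DMSO. Jaw malformation was scored by brightfield microscopy as present or absent. It was not scored in dead embryos.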

[12] = Tanguay_ZF_120hpf_OTIC_legacy: (Legacy) Oregon State University Tanguay Lab 120 Hour Post-fertilization zebrafish Assay for Otic Vesicle Malformation (AID 2283639)
In short: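 Otic vesicle malformation is read as a yes/no morphology call at 120 hpf. Exposure is static at 28C with 0.64% (vol/vol) DMSO; embryos that die are excluded from non-mortality endpoints.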

[13] = Tanguay_ZF_120hpf_PE_legacy: (Legacy) Oregon State University Tanguay Lab 120 Hour Post-fertilization zebrafish Assay for Pericardial Edema (AID 2283640)
In short: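 Tropical 5D wild-type zebrafish embryos were statically exposed until 120 hpf at 28C, with 0.64% DMSO final. Pericardial edema was scored by brightfield as present or absent; endpoints were not scored in dead embryos.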

[14] = Tanguay_ZF_120hpf_BRAI_legacy: (Legacy) Oregon State University Tanguay Lab 120 Hour Post-fertilization zebrafish Assay for Brain Malformation (AID 2283641)
In short: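 Tropical 5D wild-type zebrafish embryos exposed statically until 120 hpf at 28C, 0.64% DMSO final, sealed and dark. Brain malformation scored present/absent by brightfield at 120 hpf; dead embryos excluded. Trimethyltin chloride 5uM positive control.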

[15] = Tanguay_ZF_120hpf_SOMI_legacy: (Legacy) Oregon State University Tanguay Lab 120 Hour Post-fertilization zebrafish Assay for Somite Malformation (AID 2283647)
In short: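 Dechorionated Tropical 5D wild-type zebrafish embryos, one per well from 6 hpf, statically exposed at 28C to 120 hpf in 0.64% DMSO; somite malformation scored present/absent by brightfield; trimethyltin 5 uM positive control; dead embryos not scored.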

[16] = Tanguay_ZF_120hpf_PFIN_legacy: (Legacy) Oregon State University Tanguay Lab 120 Hour Post-fertilization zebrafish Assay for Pectoral Fin Malformation (AID 2283648);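 further: each larva judged yes or no for fin defect by brightfield with dead larvae skipped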
In short: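 Tropical 5D wild-type embryos, dechorionated with pronase at 4 hpf, were placed singly in wells at 6 hpf and statically exposed until 120 hpf at 28C, sealed and dark, with 0.64% (vol/vol) final DMSO; pectoral fin malformation scored present/absent.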

[17] = Tanguay_ZF_120hpf_PIG_legacy: (Legacy) Oregon State University Tanguay Lab 120 Hour Post-fertilization zebrafish Assay for Pigmentation Malformation (AID 2283650)
In short: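 Tropical 5D wild-type zebrafish embryos, dechorionated with pronase at 4 hpf, were exposed singly from 6 hpf to 120 hpf statically at 28C in sealed, dark plates with 0.64% DMSO; pigmentation scored present/absent by brightfield microscopy, fitted against DMSO.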

[18] = Tanguay_ZF_120hpf_CIRC_legacy: (Legacy) Oregon State University Tanguay Lab 120 Hour Post-fertilization zebrafish Assay for Circulatory Malformation (AID 2283651)
In short: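 Using wild-type Tropical 5D zebrafish, we exposed dechorionated embryos from 6 to 120 hpf in embryo medium with 0.64% DMSO. Circulatory defects were scored as present or absent; 5uM trimethyltin chloride served as positive control.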

[19] = Tanguay_ZF_120hpf_CFIN_legacy: (Legacy) Oregon State University Tanguay Lab 120 Hour Post-fertilization zebrafish Assay for Caudal Fin Malformation (AID 2283649)
In short: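 Dechorionated Tropical 5D wild-type embryos, one per well from 6 hpf, static exposure to 120 hpf at 28C in 0.64% DMSO. Caudal fin malformation scored by brightfield as present/absent; not scored in dead embryos.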

[20] = read-out: kallikrein-3 (KLK3), KLK3 (gene 354); assay: LTEA_HepaRG_KLK3: Life Technologies and Expression Analysis (LTEA) Assay for kallikrein-3 (KLK3) using HepaRG (AID 2283652; active means hit-call score of the fitted dose curve at least 0.9, where 1 is the maximum; inactive means score below 0.9); details: mRNA level, 48 h; actives raise or lower the signal
In short: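 Differentiated human HepaRG cells in serum-free induction medium exposed 48 h in duplicate, eight-point half-log series from 100 uM in 0.5% DMSO. KLK3 mRNA by qRT-PCR, normalised to ACTB, GAPDH, POLR2A; bidirectional fit versus DMSO.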

Measured: AC50

Cellular tumor antigen p53 (Homo sapiens), sequence (P04637 whole entry, looked up): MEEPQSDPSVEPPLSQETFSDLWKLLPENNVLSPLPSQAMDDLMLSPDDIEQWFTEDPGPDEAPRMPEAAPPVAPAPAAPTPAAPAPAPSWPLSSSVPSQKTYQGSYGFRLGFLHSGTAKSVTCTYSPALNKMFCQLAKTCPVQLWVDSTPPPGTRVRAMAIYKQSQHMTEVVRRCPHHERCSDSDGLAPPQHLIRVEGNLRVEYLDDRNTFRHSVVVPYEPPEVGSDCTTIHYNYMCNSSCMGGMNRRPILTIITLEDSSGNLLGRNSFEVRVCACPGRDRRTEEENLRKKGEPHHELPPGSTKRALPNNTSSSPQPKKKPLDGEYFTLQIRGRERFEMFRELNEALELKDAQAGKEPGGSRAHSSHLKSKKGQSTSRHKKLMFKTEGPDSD

CCCCNC(=O)OCC#CI
active: [1] 59.5 µM and 78 µM | [2] 35.9 µM | [3] 78.1 µM | [5] 12.8 µM | [6] 24 µM
inactive: [2] | [3] | [4] | [5] | [7] | [8] | [9] | [10] | [11] | [12] | [13] | [14] | [15] | [16] | [17] | [18]

N#CC(CCc1ccc(Cl)cc1)(Cn1cncn1)c1ccccc1 (stereo not given)
inactive: [1] | [3] | [4] | [6] | [7] | [8] | [10] | [11] | [12] | [13] | [14] | [15] | [16] | [19] | [17] | [18]
active: [2] 39.1 µM | [5] 71.5 µM

CC(Oc1ccc(Cl)cc1Cl)C(=O)O (stereo not given)
inactive: [1] | [2] | [3] | [4] | [5] | [7] | [8] | [9] | [10] | [12] | [13] | [14] | [16] | [17] | [18]

OC(c1ccc(Cl)cc1)(c1cncnc1)c1ccccc1Cl (stereo not given)
active: [5] 63 µM
inactive: [1] | [2] | [3] | [4] | [7] | [8] | [9] | [10] | [11] | [12] | [13] | [14] | [15] | [16] | [17] | [20]

CC(C)Oc1cc(-n2nc(C(C)(C)C)oc2=O)c(Cl)cc1Cl
inactive: [1] | [2] | [3] | [5] | [7] | [8] | [9] | [10] | [14] | [16] | [18]
active: [2] 27.7 µM | [4] 28.5 µM

Cc1cc(Cl)ccc1OCC(=O)O
inactive: [1] | [2] | [3] | [4] | [5] | [7] | [8] | [9] | [10] | [11] | [12] | [13] | [14] | [15] | [16] | [17]
